Reference: the supplement of paper PMC11732987, “Enantioselective OTUD7B fragment discovery through chemoproteomics screening and high-throughput optimisation” (Communications Chemistry, 2025)

Tests used:
Assay in all cases: log2 ratio of Biotin-Ahx-Ub-VS probe labelling (fragment/DMSO); higher = less target engagement (more negative = stronger competition), active = hit call of the paper (q ≤ 0.05, log2 ratio ≤ -1)
Details in all cases: compound concentration: 200 uM; treatment time: 3 h
USP19 = target: T1, USP19 (UniProt O94966)
T1 sequence (whole entry): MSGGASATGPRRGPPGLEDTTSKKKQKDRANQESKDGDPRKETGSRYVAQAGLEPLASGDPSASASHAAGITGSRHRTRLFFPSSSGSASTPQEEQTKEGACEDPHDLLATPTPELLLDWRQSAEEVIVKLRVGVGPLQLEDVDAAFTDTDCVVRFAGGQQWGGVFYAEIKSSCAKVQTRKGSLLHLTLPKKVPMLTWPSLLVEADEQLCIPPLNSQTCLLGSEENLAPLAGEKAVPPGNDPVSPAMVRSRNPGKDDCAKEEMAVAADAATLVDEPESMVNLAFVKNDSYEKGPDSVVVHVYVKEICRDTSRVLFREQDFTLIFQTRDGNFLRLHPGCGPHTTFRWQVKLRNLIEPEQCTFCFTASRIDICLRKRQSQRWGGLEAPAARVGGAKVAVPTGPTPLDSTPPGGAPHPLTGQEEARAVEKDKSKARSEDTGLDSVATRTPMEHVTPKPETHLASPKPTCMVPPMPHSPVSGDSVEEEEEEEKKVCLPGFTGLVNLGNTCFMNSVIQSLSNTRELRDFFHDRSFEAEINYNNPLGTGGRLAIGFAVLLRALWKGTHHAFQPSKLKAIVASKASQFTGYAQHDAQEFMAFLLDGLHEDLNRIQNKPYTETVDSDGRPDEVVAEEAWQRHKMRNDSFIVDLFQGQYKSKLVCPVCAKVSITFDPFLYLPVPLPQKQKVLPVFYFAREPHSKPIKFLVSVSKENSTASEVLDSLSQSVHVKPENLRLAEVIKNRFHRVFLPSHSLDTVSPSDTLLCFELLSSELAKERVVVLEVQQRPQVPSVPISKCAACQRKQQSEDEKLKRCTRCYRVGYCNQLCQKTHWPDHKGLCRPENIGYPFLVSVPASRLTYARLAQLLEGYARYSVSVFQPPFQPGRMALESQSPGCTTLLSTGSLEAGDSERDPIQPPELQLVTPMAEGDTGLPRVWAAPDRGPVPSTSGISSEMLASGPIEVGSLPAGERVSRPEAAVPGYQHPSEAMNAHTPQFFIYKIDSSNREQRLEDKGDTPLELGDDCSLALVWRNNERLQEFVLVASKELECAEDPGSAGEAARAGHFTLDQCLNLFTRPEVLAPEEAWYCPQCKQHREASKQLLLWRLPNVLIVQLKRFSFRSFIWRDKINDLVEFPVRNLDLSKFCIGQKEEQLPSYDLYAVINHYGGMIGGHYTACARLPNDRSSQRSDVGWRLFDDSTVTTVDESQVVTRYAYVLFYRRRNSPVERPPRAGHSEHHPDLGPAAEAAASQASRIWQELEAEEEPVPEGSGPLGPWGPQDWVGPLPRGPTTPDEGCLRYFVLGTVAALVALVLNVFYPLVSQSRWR
Outline: (§1)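 HEK293T lysate in Tris/CHAPS/IGEPAL buffer with protease inhibitors (495 µg per sample) was given fragment at 200 µM or vehicle for 3 h, in triplicate. It then received Biotin-Ahx-Ub-VS at 0.5 µM final for 1 h. Labelled DUBs were NeutrAvidin-enriched, digested with LysC and trypsin, and run by diaPASEF LC-MS/MS. Values are average log2 fragment/vehicle ratios by unpaired t-test on global-median-normalised Spectronaut quantities of proteins with ≥2 unique peptides.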

USP22 = target: T2, USP22 (UniProt Q9UPT9)
T2 sequence (whole entry): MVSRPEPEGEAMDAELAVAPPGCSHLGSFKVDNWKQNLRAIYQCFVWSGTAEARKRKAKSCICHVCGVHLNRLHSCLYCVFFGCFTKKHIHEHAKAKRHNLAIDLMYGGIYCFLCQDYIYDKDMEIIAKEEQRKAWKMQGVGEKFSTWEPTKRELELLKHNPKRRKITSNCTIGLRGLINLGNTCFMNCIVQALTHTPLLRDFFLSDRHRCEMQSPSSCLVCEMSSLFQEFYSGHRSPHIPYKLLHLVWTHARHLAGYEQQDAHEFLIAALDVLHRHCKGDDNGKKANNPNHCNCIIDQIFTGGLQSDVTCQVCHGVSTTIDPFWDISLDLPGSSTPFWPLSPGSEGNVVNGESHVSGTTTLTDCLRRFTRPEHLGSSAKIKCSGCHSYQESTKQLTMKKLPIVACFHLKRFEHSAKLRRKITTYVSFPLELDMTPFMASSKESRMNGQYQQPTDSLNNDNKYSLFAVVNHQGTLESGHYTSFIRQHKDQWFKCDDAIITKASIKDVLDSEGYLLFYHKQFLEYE
Outline: as §1

USP24 = USP24 (UniProt Q9UPU5)
Outline: as §1

USP25 = target: T3, USP25 (UniProt Q9UHP3)
T3 sequence (whole entry): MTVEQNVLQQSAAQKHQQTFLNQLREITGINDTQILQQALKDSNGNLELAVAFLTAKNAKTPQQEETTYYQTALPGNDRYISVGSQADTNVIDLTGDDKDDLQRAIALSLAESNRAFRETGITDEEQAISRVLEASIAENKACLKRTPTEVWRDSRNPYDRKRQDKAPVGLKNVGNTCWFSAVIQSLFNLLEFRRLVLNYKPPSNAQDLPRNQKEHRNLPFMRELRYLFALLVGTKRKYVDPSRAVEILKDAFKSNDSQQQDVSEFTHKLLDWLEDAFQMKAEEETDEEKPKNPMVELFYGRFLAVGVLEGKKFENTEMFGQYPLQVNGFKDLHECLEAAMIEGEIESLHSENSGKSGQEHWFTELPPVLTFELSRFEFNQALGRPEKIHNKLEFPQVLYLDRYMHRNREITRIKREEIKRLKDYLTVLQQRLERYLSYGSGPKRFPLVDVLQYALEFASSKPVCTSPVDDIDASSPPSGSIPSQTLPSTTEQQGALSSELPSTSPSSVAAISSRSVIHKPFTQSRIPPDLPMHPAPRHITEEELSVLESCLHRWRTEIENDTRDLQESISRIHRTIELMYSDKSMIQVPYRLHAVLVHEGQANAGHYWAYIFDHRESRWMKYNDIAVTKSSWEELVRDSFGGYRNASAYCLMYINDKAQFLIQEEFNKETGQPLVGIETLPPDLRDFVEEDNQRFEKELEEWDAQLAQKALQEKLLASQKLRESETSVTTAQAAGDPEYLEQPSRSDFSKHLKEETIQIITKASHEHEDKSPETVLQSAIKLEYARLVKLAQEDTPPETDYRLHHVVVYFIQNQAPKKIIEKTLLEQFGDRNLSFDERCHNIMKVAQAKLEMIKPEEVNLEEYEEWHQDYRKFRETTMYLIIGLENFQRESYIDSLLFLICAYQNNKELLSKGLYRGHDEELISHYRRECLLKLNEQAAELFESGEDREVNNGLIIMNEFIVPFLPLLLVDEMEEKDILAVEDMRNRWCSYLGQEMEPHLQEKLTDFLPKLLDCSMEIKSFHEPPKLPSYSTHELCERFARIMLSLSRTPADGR
Outline: as §1

USP28 = target: T4, USP28 (UniProt Q96RU2)
T4 sequence (whole entry): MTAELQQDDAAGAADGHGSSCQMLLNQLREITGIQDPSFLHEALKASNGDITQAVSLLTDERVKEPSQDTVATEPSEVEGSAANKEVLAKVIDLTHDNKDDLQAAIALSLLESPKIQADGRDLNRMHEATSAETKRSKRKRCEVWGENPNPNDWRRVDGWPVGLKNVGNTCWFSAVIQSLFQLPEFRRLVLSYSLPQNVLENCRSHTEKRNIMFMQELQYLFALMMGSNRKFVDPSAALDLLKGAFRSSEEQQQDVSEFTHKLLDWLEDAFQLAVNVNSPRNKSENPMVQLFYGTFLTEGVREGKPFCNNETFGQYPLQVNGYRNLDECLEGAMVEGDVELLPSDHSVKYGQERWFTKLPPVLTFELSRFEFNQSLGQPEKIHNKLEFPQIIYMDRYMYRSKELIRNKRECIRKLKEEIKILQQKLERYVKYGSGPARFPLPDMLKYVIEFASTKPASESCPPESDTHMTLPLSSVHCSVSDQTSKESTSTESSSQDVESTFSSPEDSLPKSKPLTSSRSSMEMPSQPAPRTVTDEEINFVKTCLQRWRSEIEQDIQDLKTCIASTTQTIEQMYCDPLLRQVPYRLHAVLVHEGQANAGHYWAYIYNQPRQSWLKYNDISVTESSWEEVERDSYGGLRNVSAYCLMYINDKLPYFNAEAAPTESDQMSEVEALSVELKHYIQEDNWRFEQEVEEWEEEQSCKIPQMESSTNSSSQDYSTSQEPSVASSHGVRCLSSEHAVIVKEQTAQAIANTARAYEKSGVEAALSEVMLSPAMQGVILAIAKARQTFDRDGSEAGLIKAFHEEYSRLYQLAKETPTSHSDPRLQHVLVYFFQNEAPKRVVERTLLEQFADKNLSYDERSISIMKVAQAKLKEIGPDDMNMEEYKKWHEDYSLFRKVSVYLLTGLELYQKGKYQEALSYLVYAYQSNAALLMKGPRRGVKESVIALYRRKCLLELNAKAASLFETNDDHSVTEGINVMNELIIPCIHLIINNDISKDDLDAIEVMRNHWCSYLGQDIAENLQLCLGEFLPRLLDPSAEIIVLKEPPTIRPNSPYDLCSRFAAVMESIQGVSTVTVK
Outline: as §1

Measured: log2 ratio of Biotin-Ahx-Ub-VS probe labelling

Sequence of USP24 (Q9UPU5 whole entry): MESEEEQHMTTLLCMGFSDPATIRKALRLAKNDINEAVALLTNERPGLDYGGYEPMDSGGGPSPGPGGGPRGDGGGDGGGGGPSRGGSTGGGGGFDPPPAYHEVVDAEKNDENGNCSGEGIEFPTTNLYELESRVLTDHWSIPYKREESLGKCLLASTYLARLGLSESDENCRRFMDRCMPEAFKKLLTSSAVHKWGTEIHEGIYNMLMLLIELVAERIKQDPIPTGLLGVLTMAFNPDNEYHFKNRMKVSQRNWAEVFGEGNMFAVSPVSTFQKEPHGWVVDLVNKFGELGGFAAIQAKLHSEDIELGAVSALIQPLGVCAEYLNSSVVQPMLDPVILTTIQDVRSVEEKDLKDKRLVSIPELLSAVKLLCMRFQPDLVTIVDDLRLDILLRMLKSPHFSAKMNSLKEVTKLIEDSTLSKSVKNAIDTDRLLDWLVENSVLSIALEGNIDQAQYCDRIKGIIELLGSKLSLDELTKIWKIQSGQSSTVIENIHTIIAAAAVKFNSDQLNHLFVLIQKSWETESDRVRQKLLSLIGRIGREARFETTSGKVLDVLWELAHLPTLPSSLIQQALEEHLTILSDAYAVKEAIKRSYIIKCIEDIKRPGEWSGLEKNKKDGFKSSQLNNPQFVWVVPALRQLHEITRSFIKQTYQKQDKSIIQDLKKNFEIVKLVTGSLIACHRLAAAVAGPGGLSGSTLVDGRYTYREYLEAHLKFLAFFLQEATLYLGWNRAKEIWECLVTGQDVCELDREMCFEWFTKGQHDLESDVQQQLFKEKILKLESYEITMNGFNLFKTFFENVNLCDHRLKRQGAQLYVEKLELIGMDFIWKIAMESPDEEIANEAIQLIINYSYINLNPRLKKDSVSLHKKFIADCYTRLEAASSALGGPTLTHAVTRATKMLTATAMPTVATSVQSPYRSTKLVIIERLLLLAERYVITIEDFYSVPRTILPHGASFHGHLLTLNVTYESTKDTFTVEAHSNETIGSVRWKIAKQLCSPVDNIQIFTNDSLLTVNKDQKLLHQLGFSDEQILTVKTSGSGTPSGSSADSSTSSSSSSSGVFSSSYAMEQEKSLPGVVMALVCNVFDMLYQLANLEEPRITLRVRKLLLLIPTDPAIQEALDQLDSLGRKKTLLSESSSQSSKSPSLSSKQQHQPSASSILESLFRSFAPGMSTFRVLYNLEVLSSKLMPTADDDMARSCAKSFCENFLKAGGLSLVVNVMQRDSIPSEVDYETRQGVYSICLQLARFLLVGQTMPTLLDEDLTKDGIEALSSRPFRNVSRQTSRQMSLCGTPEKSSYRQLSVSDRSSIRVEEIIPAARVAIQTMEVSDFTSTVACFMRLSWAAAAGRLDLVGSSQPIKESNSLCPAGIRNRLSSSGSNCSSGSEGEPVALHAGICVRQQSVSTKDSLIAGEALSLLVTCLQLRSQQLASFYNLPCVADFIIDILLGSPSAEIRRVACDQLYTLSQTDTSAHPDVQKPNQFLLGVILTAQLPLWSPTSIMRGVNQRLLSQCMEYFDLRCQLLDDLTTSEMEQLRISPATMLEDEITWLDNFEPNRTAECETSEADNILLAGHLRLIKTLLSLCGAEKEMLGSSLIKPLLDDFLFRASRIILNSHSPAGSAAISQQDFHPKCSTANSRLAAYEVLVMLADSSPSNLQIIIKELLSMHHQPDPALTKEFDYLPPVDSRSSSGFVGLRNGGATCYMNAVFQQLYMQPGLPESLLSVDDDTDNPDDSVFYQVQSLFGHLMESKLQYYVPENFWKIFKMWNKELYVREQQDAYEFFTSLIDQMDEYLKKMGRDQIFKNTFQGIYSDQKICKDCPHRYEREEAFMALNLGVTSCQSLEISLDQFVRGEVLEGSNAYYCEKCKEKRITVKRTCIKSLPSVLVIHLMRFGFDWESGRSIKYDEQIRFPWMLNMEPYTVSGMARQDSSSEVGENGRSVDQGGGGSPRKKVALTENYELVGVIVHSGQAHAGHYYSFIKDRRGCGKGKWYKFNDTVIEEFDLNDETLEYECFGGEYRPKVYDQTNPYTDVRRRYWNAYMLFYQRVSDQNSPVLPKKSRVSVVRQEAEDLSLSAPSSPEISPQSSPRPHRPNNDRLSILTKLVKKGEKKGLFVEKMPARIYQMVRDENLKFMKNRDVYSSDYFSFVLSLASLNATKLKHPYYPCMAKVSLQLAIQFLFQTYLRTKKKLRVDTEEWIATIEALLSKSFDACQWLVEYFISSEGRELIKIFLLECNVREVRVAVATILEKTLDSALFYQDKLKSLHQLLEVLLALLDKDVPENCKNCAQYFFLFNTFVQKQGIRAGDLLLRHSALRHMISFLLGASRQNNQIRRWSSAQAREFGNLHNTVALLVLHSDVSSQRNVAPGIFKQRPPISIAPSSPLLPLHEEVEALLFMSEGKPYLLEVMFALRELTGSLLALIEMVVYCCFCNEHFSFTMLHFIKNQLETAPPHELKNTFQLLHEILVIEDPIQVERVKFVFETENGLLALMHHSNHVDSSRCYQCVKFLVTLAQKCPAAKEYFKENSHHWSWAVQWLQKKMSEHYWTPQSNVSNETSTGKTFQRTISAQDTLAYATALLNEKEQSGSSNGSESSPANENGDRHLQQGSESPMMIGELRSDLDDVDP

C[C@@H](NC(=O)CCl)c1cccc(C#N)c1
inactive: USP19 -0.157 | USP22 0.031 | USP24 -0.254 | USP25 -0.569 | USP28 -0.723
